Source: PubChem BioAssay
Hits are enriched below; roughly 18% of the tested compounds scored in any of these assays.
HepG2 viability: HepG2 cytotoxicity, counter-screen for TGF-b inhibitors. AID 588856. Potency, µM (top dose mostly 46.1 µM), without a hit: at the top dose activity change, negative = cytotoxicity, most hits filed as cytotoxic. hit rate 0.76% among 410,000. HepG2 CAGA-GFP viability, ATP luminescence, 18 h; note: potency is the fitted concentration of half-maximal effect
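CellTiter-Glo luminescence gave cytotoxicity after 18 hours at 37 degrees C. The cells were HepG2 CAGA-GFP in 1% FBS DMEM, stimulated with 500 pg/mL TGF-beta after compound addition. %Activity was normalised to no-cell wells (complete cell-killing) and DMSO (no toxicity), and curves were fitted and classified.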
TDP1 inh: TDP1 (human) enzyme inhibition. recombinant TDP1, AlphaScreen DNA substrate cleavage. Potency, µM (top dose mostly 130 µM), without a hit: at the highest dose activity change, negative = inhibition, usual class: inhibitors. hit rate 0.28% among 350,000. AID 485290; note: potency is the fitted concentration of half-maximal effect; % is set by controls: 0 for no effect and ±100 for the full control effect; nearly all actives have a fitted effect of over 40% in size
Target sequence (Q9NUW8 whole entry, looked up): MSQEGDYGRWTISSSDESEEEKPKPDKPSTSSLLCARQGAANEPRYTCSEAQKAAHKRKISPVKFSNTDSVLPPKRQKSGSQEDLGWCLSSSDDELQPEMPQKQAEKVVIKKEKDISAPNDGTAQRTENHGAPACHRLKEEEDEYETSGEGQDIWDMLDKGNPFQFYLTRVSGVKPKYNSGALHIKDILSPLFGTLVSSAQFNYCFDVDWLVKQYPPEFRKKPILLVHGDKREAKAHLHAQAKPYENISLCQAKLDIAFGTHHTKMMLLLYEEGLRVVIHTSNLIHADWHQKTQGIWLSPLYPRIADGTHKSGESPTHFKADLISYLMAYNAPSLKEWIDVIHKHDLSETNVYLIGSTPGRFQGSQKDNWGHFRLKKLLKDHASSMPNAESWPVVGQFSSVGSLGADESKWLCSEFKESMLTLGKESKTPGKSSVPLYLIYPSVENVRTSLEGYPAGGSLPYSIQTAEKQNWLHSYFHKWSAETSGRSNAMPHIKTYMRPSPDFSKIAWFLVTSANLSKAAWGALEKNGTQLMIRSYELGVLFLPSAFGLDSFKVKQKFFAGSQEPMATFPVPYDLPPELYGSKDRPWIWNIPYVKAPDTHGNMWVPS
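Steps: enzyme plus compound, 15 min RT; add biotin/phosphotyrosine-FITC oligonucleotide (15 nM final), react 5 min; add donor/acceptor beads (10 ug/ml final), 10 min; read AlphaScreen. Tdp1 at 1 nM final.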
DT40 TDP1 no CPT: qHTS for Inhibitors of human tyrosyl-DNA phosphodiesterase 1 (TDP1): qHTS in cells in absence of CPT. DT40 Tdp1-/- hTDP1 cells, no CPT, ATP luminescence, 48 h. AID 686978, 2013. Potency, µM (top dose mostly 46.2 µM), inactives show at the top dose activity change, negative = growth inhibition, hits mostly inhibitors. hit rate 15% among 420,000; note: potency is the fitted concentration of half-maximal effect; % is set by controls: 0 for no effect and ±100 for the full control effect; nearly all actives have a fitted effect of over 55% in size
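Cells were dispensed at 400 per well, compounds added by pin tool, plates incubated ≥48 hr at 37 °C, then CellTiter-Glo added for 30 min at room temperature before luminescence reading. Line: DT40 Tdp1-/- complemented with hTDP1; camptothecin omitted.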
IL-1B inflam inh: inflammasome signaling inhibition, IL-1 beta readout. THP-1 LPS/ATP IL-1B secretion, AlphaLISA, 16 h; active compounds read low. activity change, % at 57.5 µM. hit rate 4.7% among 360,000; in the data active = activity change below about -50%; inconclusive = mostly about -30% to -49%; note: % is set by controls: 0 for no effect and ±100 for the full control effect
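THP-1 cells pretreated 1 hr with compounds (up to 57.5 uM final), then stimulated with LPS (250 ng/mL final) plus ATP (1.25 mM final); secreted IL-1B measured by AlphaLISA after 16 hr, decreased signal indicating inhibition.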
TGFb SMAD3 inh: inhibitors of TGF-b signaling. Potency, µM (titrated, usually from 46.1 µM), without a hit: at the highest dose activity, negative = inhibition, hits mostly inhibitors. HepG2 CAGA-GFP TGF-b/SMAD3 reporter, GFP fluorescence, 18 h; TGF-beta stimulated, 500 pg/mL final. hit rate 1.2% among 410,000; note: potency is the fitted concentration of half-maximal effect; % is set by controls: 0 for no effect and ±100 for the full control effect; nearly all actives have a fitted effect of over 65% in size
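TGF-beta reporter screen: HEPG2 CAGA-GFP, 1% FBS, 500 pg/mL TGF-beta final, 18 h; per-cell GFP summed per well; curves fitted and categorized by class.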
DT40 TDP1 CPT: DT40-hTDP1 cell growth loss with CPT; hit rate 12% among 420,000; chicken DT40 Tdp1-/-;hTDP1 cells + 20 nM CPT, ATP luminescence, 48 h; Potency, µM (top dose mostly 46.2 µM), for the others: at the highest dose activity change, negative = growth inhibition, actives largely listed as inhibitors; note: potency is the fitted concentration of half-maximal effect; % is set by controls: 0 for no effect and ±100 for the full control effect; nearly all actives have a fitted effect of over 55% in size
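Cell growth measured by CellTiter-Glo luminescence after a minimum 48 h, 37 C compound exposure with 20 nM CPT in Tdp1-knockout DT40 cells stably expressing hTDP1, seeded 400/well; qHTS titration format.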
* = called active by the depositor; [ ] = remark or other dose. Unless noted, calls come from the whole dose curve; as a rule, active = well fitted curve in the direction sought with a large enough effect; inconclusive = small, poorly fitted or top-dose-only effect, or another doubt; inactive = no such curve, though single readings can be large; an effect the other way counts as inactive or inconclusive.

How did COc1ccc(C(=O)/C=C/C(=O)N(CC(=O)NC2CCCCC2)Cc2ccccc2)c(O)c1 do in these assays?
HepG2 viability: -6.8%; TDP1 inh: -2.4%; DT40 TDP1 no CPT: 2.06µM*; IL-1B inflam inh: -99.6*; TGFb SMAD3 inh: inconclusive; DT40 TDP1 CPT: 1.46µM*

Results for COc1ccc2[nH]cc(CCNc3nc(-c4ccoc4)nc4ccccc34)c2c1 ?
TDP1 inh: 14.4%[56.1 µM]; DT40 TDP1 no CPT: inconclusive; DT40 TDP1 CPT: inconclusive

How did O=[N+]([O-])c1ccccc1S(=O)(=O)Nc1ccc(S(=O)(=O)N2CCCC2)cc1 do in these assays?
HepG2 viability: 1.1%; TDP1 inh: 1.6%; DT40 TDP1 no CPT: -2.6%; IL-1B inflam inh: 0.0; TGFb SMAD3 inh: 10.6%; DT40 TDP1 CPT: 11.8%

What do the screens show for `COC(=O)CS(=O)(=O)c1nc2ccccc2nc1N1CCCCC1`?
HepG2 viability: -86.6%; TDP1 inh: -0.9%; DT40 TDP1 no CPT: 13µM*; TGFb SMAD3 inh: inconclusive; DT40 TDP1 CPT: 20.6µM*

What do the screens show for `COc1ccc(-c2csc(C(O)c3cccc(OC)c3)n2)cc1` (stereo not given)?
HepG2 viability: -40.9%; DT40 TDP1 no CPT: inconclusive; IL-1B inflam inh: 10.5; TGFb SMAD3 inh: inconclusive; DT40 TDP1 CPT: 11.6µM*

What do the screens show for `CCN(CC)CCCNC(=O)c1cc2c(Cl)nc3ccccc3c2s1`?
HepG2 viability: -98.7%; TDP1 inh: -1.1%; DT40 TDP1 no CPT: inconclusive; IL-1B inflam inh: inconclusive; TGFb SMAD3 inh: inconclusive; DT40 TDP1 CPT: 18.4µM*

Results for Cc1cc(C)c(NC(=O)Nc2sc3nc4n(c(=O)c3c2C)CCC(C)CC4)c(C)c1 (stereo not given) ?
HepG2 viability: -20.4%; TDP1 inh: -2.9%; DT40 TDP1 no CPT: -29.1%; TGFb SMAD3 inh: 11.1%; DT40 TDP1 CPT: -24.8%

What do the screens show for `C=C(c1ccccc1)c1ccc(N(C)C)cc1`?
HepG2 viability: -3.3%; DT40 TDP1 no CPT: -36.6%; IL-1B inflam inh: -10.2; TGFb SMAD3 inh: -0.9%; DT40 TDP1 CPT: -21.8%

What do the screens show for `Cc1ccc(Cn2c(SCC(=O)N(C)C3CCS(=O)(=O)C3)nc3ccccc3c2=O)cc1` (stereo not given)?
HepG2 viability: -12.2%; TDP1 inh: 0.8%; DT40 TDP1 no CPT: inconclusive; IL-1B inflam inh: -54.8*; TGFb SMAD3 inh: 13.1%; DT40 TDP1 CPT: -21.1%

How did CCOc1ccc2nc(NC(=O)C3(C)CC3(Br)Br)sc2c1 (stereo not given) do in these assays?
HepG2 viability: -16.7%; DT40 TDP1 no CPT: 23.1µM*; IL-1B inflam inh: -16.5; TGFb SMAD3 inh: -20.9%; DT40 TDP1 CPT: 16.4µM*

What do the screens show for `C[C@@H]1CCC[C@]2(C)CCCC[C@@]12O`?
TDP1 inh: 3.0%

What do the screens show for `CN(N=O)C(=O)N[C@H]1[C@@H](O)[C@H](O)[C@H](CO)O[C@@H]1O`?
TDP1 inh: 6.5%[56.1 µM]

What do the screens show for `O=c1n(Cc2cc3c(cc2Cl)OCO3)c(=O)n2n1CC[C@H]1/C(=N\OCc3ccccc3)[C@H]3O[C@@H]3[C@@H](O)[C@@H]12`?
TDP1 inh: -0.5%[21 µM]

Results for O=C(Nc1ccccc1)c1cc(C2CCCN(C(=O)c3ccccc3)C2)on1 (stereo not given) ?
HepG2 viability: -17.4%; DT40 TDP1 no CPT: -10.6%; IL-1B inflam inh: 24.8; TGFb SMAD3 inh: -8.7%; DT40 TDP1 CPT: -15.7%

What do the screens show for `CCN(CC)C(=O)C1=C(C)N(Cc2ccc(F)cc2)C(=O)C(CC(=O)NC(c2ccccc2)c2ccccc2)C1` (stereo not given)?
HepG2 viability: -7.2%; DT40 TDP1 no CPT: 20.6µM*; IL-1B inflam inh: inconclusive; TGFb SMAD3 inh: 11.3%; DT40 TDP1 CPT: inconclusive

What do the screens show for `O=C(CCn1c(=O)c2sccc2n(Cc2ccccc2F)c1=O)NCc1ccc2c(c1)OCO2`?
HepG2 viability: -4.5%; TDP1 inh: 4.5%; DT40 TDP1 no CPT: -1.8%; TGFb SMAD3 inh: -19.4%; DT40 TDP1 CPT: 16.2%

How did CN1C(c2ccccc2)CC(=NO)CC1c1ccccc1 (stereo not given) do in these assays?
HepG2 viability: -23.5%; DT40 TDP1 no CPT: inconclusive; IL-1B inflam inh: -18.6; TGFb SMAD3 inh: -15.2%; DT40 TDP1 CPT: -21.2%

Results for Cc1ccc(N=Nc2ccc(C)cc2NC(=O)Nc2ccccc2F)cc1 ?
HepG2 viability: -0.1%; TDP1 inh: 7.6%; DT40 TDP1 no CPT: 20.6µM*; IL-1B inflam inh: 7.3; TGFb SMAD3 inh: -18.0%; DT40 TDP1 CPT: inconclusive

What do the screens show for `CC(=O)Oc1ccc2c(c1)CCC1C2CC[C@@]2(C)C1CC(OC(C)=O)C2OC(C)=O` (stereo not given in full)?
TDP1 inh: 4.5%; DT40 TDP1 no CPT: 4.1%; DT40 TDP1 CPT: inconclusive

Results for CCC(C)(C)C1CCc2c(sc(N)c2C(N)=O)C1 (stereo not given) ?
HepG2 viability: -7.6%; TDP1 inh: 6.7%; DT40 TDP1 no CPT: 20.6µM*; IL-1B inflam inh: -15.2; TGFb SMAD3 inh: inconclusive; DT40 TDP1 CPT: 20.6µM*

Results for COc1cc(CNc2ccccc2Oc2cc(=O)n(C)c(=O)n2C)cc(OC)c1OC ?
HepG2 viability: 6.0%; TDP1 inh: 0.0%; DT40 TDP1 no CPT: inconclusive; IL-1B inflam inh: 23.2; TGFb SMAD3 inh: 11.9%; DT40 TDP1 CPT: inconclusive
